Assay results reported in PubChem BioAssay (NCATS).
Unmarked numbers belong to inactive results. Inconclusive results are not listed. Where a call stands in place of a potency, no number is given. The source made the active and inactive calls. Calls come from the whole dose curve; as a rule, active = well fitted curve in the direction sought with a large enough effect; inconclusive = small, poorly fitted or top-dose-only effect, or another doubt; inactive = no such curve, though single readings can be large; an effect the other way counts as inactive or inconclusive.

Assays:
[1] = biological target: Furin (Homo sapiens) (UniProt P09958); test: Furin counterscreen qHTS for Zika virus inhibitors (AID 1347149); note: nearly all actives have a fitted effect of over 70% in size; note: potency is the fitted concentration of half-maximal effect;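 for activity change, negative = inhibition: purified recombinant full-length human furin enzyme at 5 nM; fluorescence gain from furin cutting a BOC-RVRR-AMC peptide substrate over 15 min; top concentration of the series differs between compounds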
Sequence of Furin (Homo sapiens) (P09958 whole entry, looked up): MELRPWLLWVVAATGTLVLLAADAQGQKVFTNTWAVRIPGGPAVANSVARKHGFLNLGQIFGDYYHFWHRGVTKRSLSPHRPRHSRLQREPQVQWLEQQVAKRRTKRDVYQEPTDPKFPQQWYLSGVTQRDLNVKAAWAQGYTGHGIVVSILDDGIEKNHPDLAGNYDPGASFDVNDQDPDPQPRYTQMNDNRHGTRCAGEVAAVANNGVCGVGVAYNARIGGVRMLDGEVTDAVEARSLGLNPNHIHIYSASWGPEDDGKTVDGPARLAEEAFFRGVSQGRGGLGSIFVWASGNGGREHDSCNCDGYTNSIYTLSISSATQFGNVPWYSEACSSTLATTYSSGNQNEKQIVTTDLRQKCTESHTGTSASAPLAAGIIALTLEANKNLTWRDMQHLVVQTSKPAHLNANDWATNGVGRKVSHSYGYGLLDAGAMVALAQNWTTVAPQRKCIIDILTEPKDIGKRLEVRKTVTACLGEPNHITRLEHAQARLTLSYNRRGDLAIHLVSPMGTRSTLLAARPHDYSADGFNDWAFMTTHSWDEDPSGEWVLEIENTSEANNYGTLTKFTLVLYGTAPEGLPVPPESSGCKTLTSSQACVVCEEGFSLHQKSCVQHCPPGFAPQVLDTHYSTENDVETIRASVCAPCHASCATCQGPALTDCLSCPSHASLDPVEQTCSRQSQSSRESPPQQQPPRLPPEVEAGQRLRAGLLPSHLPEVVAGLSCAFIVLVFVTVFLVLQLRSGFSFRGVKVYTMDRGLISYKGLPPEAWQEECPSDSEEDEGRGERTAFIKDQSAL
In short: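 Counterscreen measures cleavage of 2 microM BOC-RVRR-AMC, below its ~15 microM Km, by 5 nM full-length human furin at pH 7.0 after a 15-min compound preincubation. Inhibition derives from the 15-min fluorescence increase at 37C.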

[2] = ZIKV-mCherry secondary qHTS for Zika virus inhibitors (AID 1347158); note: top concentration of the series differs between compounds
In short: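 Read-out is percent infection: mCherry-positive Vero cells (nuclear-proximal intensity >450 RFU, 3 SD above negative controls) counted by high-content imaging of Hoechst-stained, PFA-fixed wells after 48-72 h with ZIKV-mCherry at MOI 1 and compound.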

[3] = test system: Zika virus NS2B-NS3 protease (linked); test: 384 well plate NINDS AMC confirmatory qHTS for Zika virus inhibitors (AID 1347163);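 note: linked protease at 5 30 or 60 nM final depending on run; fluorescence of AMC released from Ac-VKTGKR-AMC peptide cleaved by the protease; top concentration of the series differs between compounds; nearly all actives have a fitted effect of over 50% in size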
In short: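 Enzyme (5, 30 or 60 nM final) first met test compounds for ~15 min. The AMC-tagged peptide Ac-VKTGKR-AMC followed at 30 microM. Fluorescence was then recorded at 25 min and scaled against no-enzyme and no-inhibitor wells.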

[4] = test system: Zika virus NS2B-NS3 protease (linked construct); test: 384 well plate NINDS Rhodamine confirmatory qHTS for Zika virus inhibitors (AID 1347164); note: potency is the fitted concentration of half-maximal effect; nearly all actives have a fitted effect of over 65% in size
In short: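 Compounds are incubated about 15 minutes with linked protease (5, 30 or 60 nM final). Rhodamine 110-tagged Ac-LKRR substrate (10 microM final) is added and fluorescence measured after 25 minutes.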

[5] = Tertiary RLuc qRT-PCR qHTS assay for Zika virus inhibitors (AID 1347169); note: top concentration of the series differs between compounds; nearly all actives have a fitted effect of over 55% in size
In short: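 Orthogonal cell-based infection assay using recombinant ZIKV-RLuc (Cambodian) in Vero cells; compound added prior to virus at MOI 1-2. Incubation lasts 48-72 hrs at 37 degrees C before live-cell Renilla substrate is added and luminescence measured.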

[6] = biological target: Rap guanine nucleotide exchange factor 3 (Homo sapiens) (UniProt O95398); test: Confirmatory qHTS for antagonist of cAMP-regulated guanine nucleotide exchange factor 3 (EPAC1) (AID 1645880); note: nearly all actives have a fitted effect of over 55% in size
Sequence of Rap guanine nucleotide exchange factor 3 (Homo sapiens) (O95398 whole entry, looked up): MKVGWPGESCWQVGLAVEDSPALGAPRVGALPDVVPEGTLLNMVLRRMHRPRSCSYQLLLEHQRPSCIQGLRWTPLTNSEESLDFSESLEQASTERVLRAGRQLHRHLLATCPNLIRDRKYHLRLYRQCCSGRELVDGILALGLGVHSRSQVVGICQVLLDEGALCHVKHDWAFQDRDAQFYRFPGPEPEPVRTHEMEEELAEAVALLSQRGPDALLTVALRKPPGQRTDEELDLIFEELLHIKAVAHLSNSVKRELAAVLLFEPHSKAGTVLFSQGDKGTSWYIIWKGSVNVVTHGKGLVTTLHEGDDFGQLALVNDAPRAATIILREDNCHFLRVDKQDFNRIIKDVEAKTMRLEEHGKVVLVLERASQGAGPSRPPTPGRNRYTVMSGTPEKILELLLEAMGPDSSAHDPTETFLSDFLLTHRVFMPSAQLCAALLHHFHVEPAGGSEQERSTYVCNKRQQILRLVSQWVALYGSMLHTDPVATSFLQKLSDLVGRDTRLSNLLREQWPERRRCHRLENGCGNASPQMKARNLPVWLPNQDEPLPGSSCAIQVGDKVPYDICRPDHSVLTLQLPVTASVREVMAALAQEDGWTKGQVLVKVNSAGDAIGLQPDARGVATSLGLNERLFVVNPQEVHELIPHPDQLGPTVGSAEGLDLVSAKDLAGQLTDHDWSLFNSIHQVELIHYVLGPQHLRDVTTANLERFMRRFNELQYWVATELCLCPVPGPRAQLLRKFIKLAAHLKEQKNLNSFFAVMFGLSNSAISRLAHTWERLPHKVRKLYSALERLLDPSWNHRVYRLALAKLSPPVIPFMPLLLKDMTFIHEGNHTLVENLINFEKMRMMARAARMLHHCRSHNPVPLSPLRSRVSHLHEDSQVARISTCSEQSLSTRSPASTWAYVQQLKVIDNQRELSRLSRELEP
In short: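 Released BODIPY-GDP fluoresces less than Rap1-bound BODIPY-GDP; the signal is followed at 480/540 nm at 5-min intervals over 30 min, after 5 min at room temperature. Reactions contain 100 nM EPAC1, 250 nM RAP1B-BODIPY-GDP and 50 uM GDP; results are normalized to ATA and DMSO.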

[7] = biological target: Rap guanine nucleotide exchange factor 3 (Homo sapiens) (UniProt O95398); test: Confirmatory qHTS for agonist of cAMP-regulated guanine nucleotide exchange factor 3 (EPAC1) (AID 1645881);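 note: EPAC1 catalysed release of BODIPY-GDP from Rap1B seen as fluorescence loss; nearly all actives have a fitted effect of over 75% in size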
[8] = biological target: Rap guanine nucleotide exchange factor 4 (Homo sapiens) (UniProt Q8WZA2); test: Confirmatory qHTS for agonist of cAMP-regulated guanine nucleotide exchange factor 4 (EPAC2) (AID 1645884);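 note: nucleotide exchange releases bodipy-GDP from Rap1 and this lowers its fluorescence; nearly all actives have a fitted effect of over 65% in size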
Sequence of Rap guanine nucleotide exchange factor 4 (Homo sapiens) (Q8WZA2 whole entry, looked up): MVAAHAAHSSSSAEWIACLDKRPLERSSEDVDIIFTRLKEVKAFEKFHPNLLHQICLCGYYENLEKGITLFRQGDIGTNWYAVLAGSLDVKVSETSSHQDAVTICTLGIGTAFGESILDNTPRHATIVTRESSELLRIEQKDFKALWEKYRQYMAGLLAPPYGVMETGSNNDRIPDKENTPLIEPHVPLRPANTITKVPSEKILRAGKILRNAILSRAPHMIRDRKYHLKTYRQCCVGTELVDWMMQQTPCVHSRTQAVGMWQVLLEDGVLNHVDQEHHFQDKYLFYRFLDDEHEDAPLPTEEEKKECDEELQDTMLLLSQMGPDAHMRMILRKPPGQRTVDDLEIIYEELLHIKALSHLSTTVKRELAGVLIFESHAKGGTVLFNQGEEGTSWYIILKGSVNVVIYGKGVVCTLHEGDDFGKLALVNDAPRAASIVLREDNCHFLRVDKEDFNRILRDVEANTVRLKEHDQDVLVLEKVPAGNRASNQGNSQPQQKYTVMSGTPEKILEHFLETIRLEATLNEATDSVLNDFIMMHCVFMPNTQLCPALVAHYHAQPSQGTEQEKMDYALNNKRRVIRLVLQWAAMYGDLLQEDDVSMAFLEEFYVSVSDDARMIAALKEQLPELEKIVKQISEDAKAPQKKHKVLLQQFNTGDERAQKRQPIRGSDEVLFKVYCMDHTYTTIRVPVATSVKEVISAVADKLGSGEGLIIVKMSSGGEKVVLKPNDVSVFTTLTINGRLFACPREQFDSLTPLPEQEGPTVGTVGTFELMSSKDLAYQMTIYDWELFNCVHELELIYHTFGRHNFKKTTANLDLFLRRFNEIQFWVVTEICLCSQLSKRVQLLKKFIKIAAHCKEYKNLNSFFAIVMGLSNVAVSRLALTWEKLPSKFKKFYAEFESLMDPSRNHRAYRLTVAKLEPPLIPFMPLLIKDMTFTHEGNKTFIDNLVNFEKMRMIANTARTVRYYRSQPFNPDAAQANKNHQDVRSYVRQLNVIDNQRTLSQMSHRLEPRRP

[9] = biological target: Rap guanine nucleotide exchange factor 4 (Homo sapiens) (UniProt Q8WZA2); test: Confirmatory qHTS for antagonist of cAMP-regulated guanine nucleotide exchange factor 4 (EPAC2) (AID 1645885); note: nearly all actives have a fitted effect of over 25% in size
[10] = biological target: Rap guanine nucleotide exchange factor 3 (Homo sapiens) (UniProt O95398); test: Counterscreen qHTS for antagonist of cAMP-regulated guanine nucleotide exchange factor 3 (EPAC1) (AID 1645888)
In short: (§1)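 Measured: fluorescence of BODIPY-GDP bound to Rap1B, which falls as exchange proceeds. Conditions include 50 uM competing GDP, 5 and 30 min reads, and a later cAMP challenge for antagonist detection.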

[11] = biological target: Rap guanine nucleotide exchange factor 3 (Homo sapiens) (UniProt O95398); test: Counterscreen qHTS for agonist of cAMP-regulated guanine nucleotide exchange factor 3 (EPAC1) (AID 1645889); note: nearly all actives have a fitted effect of over 40% in size
In short: as §1

[12] = Confirmatory screen GU Rhodamine qHTS for Zika virus inhibitors qHTS (AID 1347157); note: nearly all actives have a fitted effect of over 70% in size
In short: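 Unlinked NS2B/NS3, 25 nM; Rhod110 peptide, 1.5 microM; compounds, up to 114 microM. Reaction run 15 min at RT in 10 mM Tris-HCl pH 8.0, 0.01% Tween 20; kinetic fluorescence change fitted with a 4-parameter Hill model.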

[13] = Confirmation and Secondary Assay for Modulators of Hemoglobin Beta Chain Splicing at IVS2 654 locus (AID 910);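 note: per-well total GFP intensity by laser scanning cytometry after 2-day treatment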
In short: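 HeLa cells stably carrying EGFP interrupted by mutant beta-globin IVS2-654 intron (CMV-driven) were treated with compound for 2 days at 37C; corrected splicing was scored as total peak GFP intensity per well (488 nm excitation, 500-520 nm emission).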

[14] = Confirmation and Secondary Assay for Modulators of Hemoglobin Beta Chain Splicing at IVS2 705 locus (AID 930);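 note: HeLa cells stably expressing the EGFP-705 splicing reporter; GFP fluorescence per well restored by corrected splicing of the IVS2-705 intron in EGFP; series mostly up to about 46 µM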
In short: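 Fluorescence gain (488 nm laser, 500-520 nm PMT) reflects restored correct splicing of a mutant IVS2-705 intron inside EGFP in stably transfected HeLa cells after 2-day compound treatment.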

[15] = biological target: Ubiquitin carboxyl-terminal hydrolase 1 (Homo sapiens) (UniProt O94782); test: Inhibitors of USP1/UAF1: Pilot qHTS (AID 504865);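 note: rhodamine fluorescence freed from ubiquitin-rhodamine substrate followed over time; top concentration of the series differs between compounds; nearly all actives have a fitted effect of over 35% in size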
Sequence of Ubiquitin carboxyl-terminal hydrolase 1 (Homo sapiens) (O94782 whole entry, looked up): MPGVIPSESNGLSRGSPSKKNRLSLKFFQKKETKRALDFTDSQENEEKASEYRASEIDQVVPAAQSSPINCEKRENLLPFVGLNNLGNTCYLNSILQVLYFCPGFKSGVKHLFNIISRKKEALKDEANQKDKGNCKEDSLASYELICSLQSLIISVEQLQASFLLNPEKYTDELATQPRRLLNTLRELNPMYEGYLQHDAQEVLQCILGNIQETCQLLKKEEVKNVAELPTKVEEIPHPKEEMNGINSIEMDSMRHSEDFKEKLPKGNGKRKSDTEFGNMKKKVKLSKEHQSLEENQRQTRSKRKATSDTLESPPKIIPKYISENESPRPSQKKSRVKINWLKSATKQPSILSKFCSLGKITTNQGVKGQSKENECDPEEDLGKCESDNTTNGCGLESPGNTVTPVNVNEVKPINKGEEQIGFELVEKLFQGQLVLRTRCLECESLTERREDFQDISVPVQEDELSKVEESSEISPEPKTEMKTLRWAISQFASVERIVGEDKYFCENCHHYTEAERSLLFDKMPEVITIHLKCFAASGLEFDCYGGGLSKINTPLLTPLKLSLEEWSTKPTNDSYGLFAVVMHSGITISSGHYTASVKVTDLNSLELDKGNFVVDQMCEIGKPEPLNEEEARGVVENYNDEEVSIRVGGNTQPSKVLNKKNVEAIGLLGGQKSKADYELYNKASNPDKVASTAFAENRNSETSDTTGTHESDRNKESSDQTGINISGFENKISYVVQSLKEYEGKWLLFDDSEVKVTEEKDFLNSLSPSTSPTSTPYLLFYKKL
In short: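 Kinetic fluorescence assay: 1nM USP1/UAF1, 15 min compound preincubation, then 150nM Ub-Rho; 480/540 nm.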

CCCCCCc1cc2cc(-c3cn4c(n3)sc3cc(OC)ccc34)c(=O)oc2cc1O
Potency [1]: inactive | Potency [2]: inactive | Potency [3]: inactive | Potency [4]: 35.5 µM (active) | Potency [5]: inactive | Potency [6]: inactive | outcome [7]: inactive | outcome [8]: inactive | activity change, negative = inhibition [9]: -6.89% [at 12.7 µM] | outcome [10]: inactive | Potency [11]: inactive

COC(=O)c1ccccc1NC(=O)CSc1nc(-c2ccccc2)cc(C(F)(F)F)n1
Potency [1]: inactive | Potency [12]: inactive | Potency [5]: inactive

O=C(CSc1nnc(-c2cccc([S+](=O)([O-])NC3CCCC3)c2)n1-c1ccccc1)Nc1ccc(C(=O)O)cc1
Potency [1]: inactive | Potency [12]: inactive | Potency [5]: inactive

Cc1cccc(C(=O)Nc2ccc(C(=O)OCc3cc(=O)n4nc(C5CC5)sc4n3)cc2)c1
Potency [1]: 26.4 µM (active) | Potency [2]: inactive | Potency [3]: inactive | Potency [5]: inactive

CCCCc1nn2c(=O)cc(COC(=O)c3cccc(NC(=O)c4cccc(Cl)c4)c3)nc2s1
Potency [1]: 29.6 µM (active) | Potency [12]: inactive | Potency [5]: inactive

O=C(Nc1ccc(C(=O)OCc2cc(=O)n3c4c(sc3n2)CCCC4)cc1)c1ccc(F)cc1
Potency [1]: 66.3 µM (active) | Potency [2]: inactive | Potency [3]: inactive | Potency [5]: inactive

O=C(OCC#CCSc1nnc(-c2cccc3ccccc23)o1)c1ccc(C(F)(F)F)cc1
Potency [1]: 41.8 µM (active) | Potency [12]: inactive | Potency [5]: inactive

NC(Cc1cc(I)c(Oc2ccc(O)c(I)c2)c(I)c1)C(=O)O (stereo not given)
outcome [13]: inactive | outcome [14]: inactive | Potency [15]: inactive | Potency [1]: inactive | Potency [12]: inactive | Potency [5]: inactive

O=C(OCc1cccc(C(F)(F)F)c1)c1ccc(-c2nnn(Cc3ccc(F)cc3)n2)cc1
Potency [1]: inactive | Potency [12]: inactive | Potency [5]: inactive
